Reference: PubChem BioAssay AID485367 (National Center for Advancing Translational Sciences (NCATS), 2010)
Among all 330,000 compounds or so, about 560 (0.17%) were called active. Not shown: some 1% with an inconclusive outcome. Calls follow the shape of the dose curve; as a rule, active = well fitted inhibition curve with a large enough effect; inconclusive = small, poorly fitted or top-dose-only effect, or effect the other way; inactive = flat fitted curve, though single readings scatter. The entries come from a sample that favours actives as a whole.

Target: ATP-dependent 6-phosphofructokinase (Trypanosoma brucei brucei) (UniProt O15648)
Sequence (O15648 whole entry, looked up): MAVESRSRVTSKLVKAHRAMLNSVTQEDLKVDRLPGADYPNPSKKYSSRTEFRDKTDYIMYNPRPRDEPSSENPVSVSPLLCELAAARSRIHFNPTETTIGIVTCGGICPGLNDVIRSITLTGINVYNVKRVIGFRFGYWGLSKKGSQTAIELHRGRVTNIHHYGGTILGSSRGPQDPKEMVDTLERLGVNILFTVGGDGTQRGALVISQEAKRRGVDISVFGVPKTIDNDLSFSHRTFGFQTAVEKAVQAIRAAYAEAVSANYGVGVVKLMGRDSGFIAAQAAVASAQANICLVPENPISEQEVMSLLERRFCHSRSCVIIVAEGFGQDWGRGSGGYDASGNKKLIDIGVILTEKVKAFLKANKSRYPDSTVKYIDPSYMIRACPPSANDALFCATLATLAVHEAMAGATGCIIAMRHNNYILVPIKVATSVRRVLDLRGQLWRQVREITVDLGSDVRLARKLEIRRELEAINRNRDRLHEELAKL
Assay: qHTS Assay to Find Inhibitors of T. brucei phosphofructokinase; also: nearly all actives have a fitted effect of over 60% in size;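 as to activity, negative = inhibition: 0% = uninhibited 1x PFK enzyme wells and -100% = no-enzyme wells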
Conditions: T. brucei PFK, ADP-Glo luminescence; series mostly up to 57.5 µM; activity, negative = inhibition: at the top concentration
How it was run: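 PFK 1.25 nM, F6P 0.5 mM, ATP 0.1 mM, 0.1 M TEA pH 8.0, 5 mM MgCl2, 0.01% Tween20, 0.1% BSA; 45 min RT. ADP-Glo readout. qHTS titration up to 57 uM; curves fitted, compounds curve-classed.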
Potency is read from the fitted curve at half-maximal effect.

activity, negative = inhibition, inactive:
CC(=O)NCc1ccc(-c2csc(NC(=O)CCCc3nc4ccccc4c(=O)[nH]3)n2)cc1 1.84%, S=c1[nH]c2ccccc2c2ccccc12 -0.408%, O=C(NNS(=O)(=O)c1ccccc1)c1cnn(-c2ccc(Cl)cc2)c1C(F)(F)F 0.989%, Cn1c2cc(B(O)O)sc2c2cnn(Cc3ccccc3F)c(=O)c21 -19.7%, C=CCOc1ccc(/C=C2\SC(=S)N(CCC(=O)O)C2=O)cc1 -6.36%, O=C(COC(=O)CCCN1C(=O)c2cccc3cccc(c23)C1=O)NC1CCS(=O)(=O)C1 (configuration not stated) -7.52%, O=C(CN1C(=O)NC2(CCCC2)C1=O)Nc1ccc(F)c(F)c1F -0.645%, CC1CCN(C(=O)CN(c2ccc(Oc3ccccc3)cc2)S(C)(=O)=O)CC1 -2.4%, CC(C)c1ccc(NC(=O)Cn2ncc3ccccc32)cc1 2.07%, Cc1ccc(S(=O)(=O)N2CCCCC2)cc1NC(=O)[C@@H]1CCCN1C(=O)c1cccs1 -2.04%, CC(C)C[C@H](NC(=O)N1CCn2c1nc1ccccc12)C(=O)NC1CC1 1.02%, O=C(COC(=O)c1cc[n+]([O-])cc1)Nc1ccc(Cl)c(C(F)(F)F)c1 -23.6%, NS(=O)(=O)c1ccc(CCNC(=S)Nc2ccc(S(N)(=O)=O)cc2)cc1 -9.91%, Nc1[nH][nH]c(=O)c1N=Nc1ccc2c(c1)OCO2 2.23%, C/C(=N/Nc1ccc(Cl)cc1)c1cnnc(-c2ccccc2)n1 5.32%, CCc1ccc(Nc2nnc(SCC(=O)c3ccc4c(c3)NC(=O)CO4)s2)cc1 -3.38%, CCOC(=O)c1c(/N=C/C2C(=O)CC(C)(C)CC2=O)sc(C)c1C 2.63%, O=c1oc2ccccc2c(CNc2ccccc2)c1[N+](=O)[O-] 1.56%, Cc1nc(SCc2ccc(F)cc2)c([N+](=O)[O-])[nH]1 1.96%, COC(=O)CNC(=O)c1ccc2c(c1)S(=O)(=O)c1ccccc1C2=O -1.45%, Nc1ccc(Nc2cc(O)c3ncccc3c2)cc1 -7.91%, O=C(OCC(=O)N1CCc2ccccc21)c1ccc([N+](=O)[O-])cc1 17.6%, COCCN1C(=O)N(c2ccc(Cl)cc2)C(=O)C1CC(=O)Nc1cc(OC)cc(OC)c1 (configuration not stated) 3.53%, CN1CCN(c2ccc(S(=O)(=O)N3CCOCC3)cc2NC(=O)CCc2ccccc2)CC1 1.42%, Cc1c(C)c(C)c2[nH]c(=S)[nH]c2c1C 4.32%, COc1cccc(N=c2oc3c(C)ncc(CO)c3cc2C(N)=O)c1 -0.59%, CC(NC(=O)CCCC1CCCCC1)c1ccc(S(N)(=O)=O)cc1 (configuration not stated) -0.196%, C=CCn1c(C23CC4CC(CC(C4)C2)C3)n[nH]c1=S -0.991%, CCCN(CC(=O)Nc1ccc(OC)c(OC)c1)CC(=O)Nc1ccc(F)c(F)c1F -5.89%, Nc1cc(N)nc(SCc2ccc(Cl)cc2)n1 -10.3%, Cc1ccc(CN(C)Cc2cc(=O)oc3cc(C)c(Cl)cc23)cc1 0.644%, COCc1ccc(C(=O)N2CCc3c([nH]c4ccccc34)C2c2ccccn2)s1 (configuration not stated) -0.831%, Cc1cccn2c(CN(C)C3CCCc4ccccc43)c(C(=O)N3CCOCC3)nc12 (configuration not stated) 0.624%, Cn1c(=O)c([N+](=O)[O-])c(Oc2ccccc2)c2ccccc21 4.66%, O=C(CSc1nnc(N2CCOCC2)n1-c1cccc(F)c1)N1CCN(c2ccccn2)CC1 -1.48%, O=C(C1CCN(c2nnc(-n3cccc3)s2)CC1)N1CCc2ccccc2C1 -0.0102%, N#Cc1ccccc1-n1c(N)c(C(=O)N2CCCC2)sc1=S 0.585%, CC1(N2CCOCC2)CC2(O)C(=[N+]1[O-])CCc1nonc12 (configuration not stated) 0.181%, CN(CC(=O)Nc1ccc(F)c(F)c1F)C(=O)C1CC(=O)N(C2CCCC2)C1 (configuration not stated) 2.52%, CC(NCC(=O)Nc1ccccc1C(=O)NC1CC1)c1ccccc1Cl (configuration not stated) 1.99%, O=C(CCN1C(=O)C2C3C=CC(C3)C2C1=O)Oc1ccc2ccccc2c1 (configuration not stated) 2.74%, COc1cc(NC(=O)COC(=O)CSc2ccc3ccccc3c2)c(C)cc1[N+](=O)[O-] 0.214%, CCOC(=O)C1C(=O)C=C(c2ccc(OC)cc2)CC1c1ccco1 (configuration not stated) 1.24%, COc1ccc(Cl)cc1NC(=O)NC(C)C(C)(C)C (configuration not stated) 0.905%, CN1CCN(C(=O)c2ccc(NS(=O)(=O)c3ccccc3)cc2)CC1 -0.0214%, CCN(CC)CCn1cnc2c1c(=O)n(CCOC(=O)c1cc(OC)c(OC)c(OC)c1)c(=O)n2C 0.629%

Potency, active:
Cc1c(CC(=O)N2CCN(C(=O)C3COc4ccccc4O3)CC2)c(=O)oc2c(O)c(O)ccc12 (configuration not stated) 4.78 µM, Cc1cccc(NC(=S)Nc2ccc(Cl)c(Cl)c2)c1 10.7 µM, Cn1sc(=O)c2cc(S(=O)(=O)NC3CC3)ccc21 15.1 µM, O=c1ccc2c(-c3ccccc3S(=O)(=O)O)c3ccc(O)c(O)c3oc-2c1O 2.39 µM, Cc1ccc(-c2nn(-c3ccccc3)cc2/C=C2\SC(=S)N(CCCCCC(=O)O)C2=O)o1 4.78 µM, O=C(NCc1ccc(Cl)c(Cl)c1)c1cccnc1 23.9 µM
